Screens from PubChem BioAssay.
D2 ag-1 – human D2 receptor agonism in beta-arrestin assay; P14416; DiscoveRx PathHunter D2 beta-arrestin, luminescence, 90 min; 100% = 57 uM dopamine signal; activation, % (concentration not given with the values); 0.084% of 360,000 active; AID 624465; in the data active = activation above about 40%; inconclusive = between about 15% and that limit
Target sequence (P14416 whole entry, looked up): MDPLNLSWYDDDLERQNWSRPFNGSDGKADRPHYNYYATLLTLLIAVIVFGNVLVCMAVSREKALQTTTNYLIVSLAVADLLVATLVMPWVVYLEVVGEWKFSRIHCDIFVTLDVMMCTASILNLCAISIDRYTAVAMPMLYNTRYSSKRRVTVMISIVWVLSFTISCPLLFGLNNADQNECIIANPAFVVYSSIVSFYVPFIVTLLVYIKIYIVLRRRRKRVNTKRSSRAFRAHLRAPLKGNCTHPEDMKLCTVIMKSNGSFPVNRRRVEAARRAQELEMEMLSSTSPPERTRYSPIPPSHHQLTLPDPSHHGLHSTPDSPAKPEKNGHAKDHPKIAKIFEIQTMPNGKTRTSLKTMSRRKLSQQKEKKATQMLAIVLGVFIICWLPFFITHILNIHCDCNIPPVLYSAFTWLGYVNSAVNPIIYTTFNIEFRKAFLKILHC
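Agonist mode: compounds alone added to overnight-plated D2 PathHunter cells for 90 min at 37 C, with 57 uM final dopamine (EC100) defining full response. Beta-arrestin recruitment detected by chemiluminescent reagent, read after 1 h at ambient temperature.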
D2 ag-2 – D2 dopamine receptor (human) agonism. P14416. HEK293 T-REx D2 cells, calcium flux agonist mode. activation, % at 2 µM. 0.53% of 340,000 active. AID 485358;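 active = activation over 3 SD above normal in the single-dose calcium agonist read, cut at about 30% in these data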
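Tetracycline-induced HEK293 Trex cells with D2 receptor force-coupled to calcium signaling, plated overnight at 30 C and loaded with no-wash calcium dye. Calcium flux read kinetically for 180 s after compound addition; responses flag agonists.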
D2 PAM-1 – D2 dopamine receptor (human) potentiation | P14416 | HEK293 T-REx D2, calcium flux, EC20 dopamine potentiation | potentiation, % at 10 µM | 0.34% of 340,000 active | AID 485347;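 active = potentiation over 3 SD above the plate norm, cut at about 30% in these data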
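Using a no-wash calcium dye in inducible, force-coupled HEK293 Trex cells expressing D2, we tracked fluorescence each second for 180 s after compound, then for 180 s after EC20 dopamine to detect augmented signalling.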
D2 antag – D2 dopamine receptor (human) antagonism; HEK293 TREx D2 cells, calcium flux, dopamine EC80; AID 485344; 2% of 340,000 active; inhibition, % at 10 µM; P14416; in the data active = inhibition above about 30%; inactive = below that, where a call was filed
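Calcium mobilization kinetics were recorded at 1 s intervals in tetracycline-induced HEK293 T-REx D2 cells, first for 180 s after compound addition and then 180 s after EC80 dopamine.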
D2 PAM-2 – positive allosteric modulators of human D2 dopamine receptor; AID 624464; DiscoveRx D2 beta-arrestin cells, luminescence, 90 min; 100% = 57 uM dopamine signal; potentiation, % (no concentration beside the values); 0.23% of 360,000 active; in the data active = potentiation above about 50%; inconclusive = mostly about 30% to 49%
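PathHunter beta-arrestin assay in DiscoveRx D2 cells. Compounds were added with an EC20 of dopamine (50 nM final) for 90 min at 37 deg C. Luminescence was read 1 h after detection reagent, with 57 uM dopamine as the EC100 control.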
Numbers stand for hits; – = inactive; ? = inconclusive; · = no result shown. Compounds with a hit are over-represented: about 2.4% of the library has one in this group of screens.

SMILES	D2 ag-1	D2 ag-2	D2 PAM-1	D2 antag	D2 PAM-2
Cc1ccc(C)c(OCCCNCc2ccccc2)c1	–	–	–	–	–
N#CC1(NC(=O)COC(=O)c2nc(Cl)c(Cl)c(N)c2Cl)CCCCC1	–	30.6	–	–	–
Cc1csc(/C(=N/OC(=O)c2ccco2)C(N)=O)n1	–	–	–	41.7	–
COC(=O)c1ccc(NC(=O)c2cc3cc(C)ccc3n2C)cc1	·	–	–	·	·
Oc1c(C(c2cccc(Cl)c2)N2CCOCC2)sc2nc(-c3ccco3)nn12 (configuration not stated)	·	–	·	·	·
CCCCCn1c(=O)c(C(=O)c2ccccc2)nc2ccccc21	–	–	–	–	–
CCOC(=O)C1CCCN(Cc2ccc(OC)c(OCc3ccccc3)c2)C1 (configuration not stated)	–	–	–	45.4	–
O=C(CC1NCCc2ccccc21)Nc1ccc(Cl)cc1 (configuration not stated)	–	–	–	43.8	–
O=C(Nc1cccc(C(F)(F)F)c1)c1cc2c(s1)-c1ccccc1OC2	–	–	–	40	–
CCCCn1c(N)c(N(CC(C)C)C(=O)C2CC(=O)N(c3ccc4c(c3)OCCO4)C2)c(=O)[nH]c1=O (configuration not stated)	–	–	–	39.5	–
Cc1ccc(-c2nnc(N3CCN(C(=O)CSc4ncn[nH]4)CC3)c3ccccc23)cc1	–	–	·	47	–
O=S(=O)(NCc1nc2cccnc2n1Cc1ccccc1)c1ccc2c(c1)CCCC2	·	–	–	·	·
COc1ccc(C2=Nn3c(nnc3-c3ccccc3)SC2)cc1OC	–	–	–	–	–
Cn1cc(S(=O)(=O)N2CCCCCC2)cc1C(=O)N1CCN(c2ccccc2F)CC1	·	–	–	·	·
CN1CCN(c2ccc(Cl)cc2NC(=O)C2COc3ccccc3O2)CC1 (configuration not stated)	–	–	–	–	–
CSc1oc(-c2ccccc2)nc1S(=O)(=O)c1ccc(C)cc1	–	–	–	34	–
CSc1nnc2c3c4c(sc3nc(-n3nc(C)cc3C)n12)COC(C)(C)C4	–	–	–	48.4	–
Cn1c(=O)cc(SCC(=O)Nc2cccc(C#N)c2)c2ccc(Cl)cc21	·	–	–	·	·
C=CCc1ccccc1OCC(O)CN1CCN(c2ccccc2)CC1 (configuration not stated)	·	–	–	·	·
O=S(=O)(Nn1cnnc1)c1ccccc1Cl	–	–	–	30	–
NS(=O)(=O)c1ccc(CCNC(=O)C2CCN(S(=O)(=O)c3ccccc3)CC2)cc1	–	–	–	–	–
CCCCc1nc(NCCO)c(C#N)c2c1CCCC2	–	–	–	48	–
COc1ccc(-c2nc(CCNC(=O)c3cc(OC)c(OC)c(OC)c3)cs2)cc1	·	–	–	·	·
O=C(NC(=S)N1CCOCC1)C12CC3CCC(CC(C3)C1)C2	–	–	–	–	–
Cc1c(Cl)cccc1NC(=O)CC1NCCNC1=O (configuration not stated)	–	–	–	34	–
SMILES	D2 ag-1	D2 ag-2	D2 PAM-1	D2 antag	D2 PAM-2
Cc1ccccc1NS(=O)(=O)c1cc2c(cc1C)NC(=O)CO2	–	–	–	–	–
CCN(CC)c1ccc2c(c1)oc(=O)c1c(Cl)cc(=O)oc12	–	48	–	51	–
COc1cc(/C=C2\CC/C(=C\c3ccc(OCCO)c(OC)c3)C2=O)ccc1OCCO	–	76	–	–	–
Cc1ccc(S(=O)(=O)N(CC(=O)N2CCOCC2)CC(=O)N2CCOCC2)cc1	–	–	31.1	–	–
Cc1cccc(C(=O)NCC(c2ccc3c(c2)OCO3)N2CCN(c3ccccc3F)CC2)c1 (configuration not stated)	·	–	–	·	·
COc1ccc(Cl)cc1NS(=O)(=O)c1cc(-c2cc(C)no2)ccc1C	·	–	–	·	·
Cc1cc(NC2CCCCC2)nc2ccccc12	–	–	–	44	–
COc1ccc(-c2nc3ccccc3n3c(-c4cccc(C)c4)c4c(=O)n(C)c(=O)n(C)c4c23)cc1OC	·	–	–	·	·
COc1ccc(C(=O)/C=C/Nc2ccc([N+](=O)[O-])cc2C)cc1OC	–	–	–	40	–
Cc1ccc(NC(=O)Cn2cnc3sc(C(=O)O)c(C)c3c2=O)cc1Cl	·	–	–	·	·
COc1ccc(N2CCN(CCCn3c(=S)[nH]c4ncccc4c3=O)CC2)cc1	–	–	–	–	–
COc1ccc(/C=C/C(=O)Nc2cccc(F)c2)cc1S(=O)(=O)N1CCOCC1	–	–	–	56	–
Cc1ccc(C(=O)NNC(=O)c2cc(OCC(F)(F)F)ccc2OCC(F)(F)F)cc1	–	·	–	32	–
CCOc1ccc(CNC(=O)c2ccc(-c3nc(CSc4ccc(C)cc4)c(C)o3)cc2)cc1	·	–	–	·	·
COc1ccc(NC(=O)CN(C)C(=O)c2cc(S(=O)(=O)N(C)C)ccc2N2CCCC2)cc1	–	–	–	38.2	–
CCOC(=O)C1=C(CN2CCN(C(=O)c3ccco3)CC2)NC(=O)NC1c1ccc(C)cc1 (configuration not stated)	–	–	–	36.7	–
Oc1ccc(Nc2ccc3ccccc3c2)cc1	–	·	·	·	66
C=CCN1C(=O)C(CC(=O)O)SC1=Nc1cccc([N+](=O)[O-])c1 (configuration not stated)	–	–	–	–	–
Cc1cc(C)cc(-n2ccnc2SCC(=O)Nc2nnc(C)s2)c1	·	·	–	·	·
Cc1cccc(C)c1NC(=S)N(C)CCc1ccccn1	–	–	–	–	–
c1ccc2c(C3OCC4(CCCC4)CO3)cccc2c1	–	·	·	·	–
COC(=O)c1cnn(-c2ccc(C)c(C)c2)c1-n1cccc1	–	–	–	30	–
Cc1cc(Cl)ccc1OCC(=O)NNC(=O)CCOc1ccccc1	–	–	–	31.1	–
O=C(NCCc1ccccc1)c1ccc(CS(=O)(=O)c2ccc(Cl)cc2)o1	–	–	–	31	–
Cc1cc(OCC(O)CN2CCc3ccccc3C2)ccc1Cl (configuration not stated)	–	–	–	79.2	–
Cc1ccc(-n2nc3c(N4CCC(C(=O)NC(C)c5ccccc5)CC4)nnc(C)c3c2C)cc1 (configuration not stated)	·	–	–	·	·
Cc1cc(C=O)c(C)n1-c1ccc(Cl)c(C(=O)O)c1	–	–	–	37	–
CC(C)c1ccccc1NC(=O)C(Cc1c[nH]c2ccccc12)NC(=O)OC(C)(C)C (configuration not stated)	·	–	–	·	·
